Screening data deposited in PubChem by several laboratories.
ROMK mod: modulators of human ROMK potassium channel; 130,000 tested, 2% active; AID 1918; Tet-inducible ROMK, thallium flux fluorescence; actives lie on both sides; P48048; B-score at 10 µM;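 active means signal ratio slope over the read window, or its plate-corrected B-score, at least 3 SD from the plate mean, either direction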;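 further: B-score of the F/F0 ratio slope over 7 to 12 s after thallium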
Target sequence (P48048 whole entry, looked up): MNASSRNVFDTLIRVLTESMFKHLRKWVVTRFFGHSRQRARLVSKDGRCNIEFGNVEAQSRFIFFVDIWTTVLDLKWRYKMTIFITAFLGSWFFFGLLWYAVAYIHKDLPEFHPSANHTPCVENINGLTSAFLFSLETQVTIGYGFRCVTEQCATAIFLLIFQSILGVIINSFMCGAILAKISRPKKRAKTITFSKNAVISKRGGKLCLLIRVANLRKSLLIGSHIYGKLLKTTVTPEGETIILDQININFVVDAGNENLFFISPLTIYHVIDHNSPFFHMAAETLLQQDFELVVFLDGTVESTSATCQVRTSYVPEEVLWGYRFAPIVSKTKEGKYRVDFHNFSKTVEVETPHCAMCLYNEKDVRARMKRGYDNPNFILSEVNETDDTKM
Arbovirus inh: arbovirus infection inhibition. inhibition, % at 10 µM. 200,000 tested, 0.37% active. arbovirus infection cell-based antiviral screen. AID 1251; in the data active means inhibition above about 30%
Measles CPE: protection of cells from measles virus | 140,000 tested, 1.5% active | Measles virus-infected cells, CPE protection, absorbance | protection (pct of control), % at 4 µM; in the data active means protection mostly above about 24%, no sharp cut-off; inactive means mostly below about 26%
Cl transport mod: modulators of human KCC2 chloride dependent transport; KCC2 cells, thallium flux FluoZin-2 fluorescence; B-score of Tl+ flux slope (higher = more flux/activation; lower = inhibition) at 10 µM; 190,000 tested, 2.2% active;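 active means thallium flux slope and its plate-corrected score both differing from the plate sample mean at a set confidence after two filtering rounds, in either direction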;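 further: slope of fluorescence scaled to starting intensity during 10 to 20 s after thallium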
HSV replic up: HSV replication enhancement | HSV replication augmentation in cells, fold increase | maximum fold increase | 220,000 tested, 0.005% active | AID 1956; in the data active means maximum fold increase above about 1.5; inconclusive means no clear call, values can overlap the other calls; tested in PC3 cells
KCC2 sec1: KCC2 (human) modulation, secondary assay | HEK293-KCC2, thallium flux, FluoZin2 fluorescence; hits give high values | normalised thallium flux (F/F0 slope) at 10 µM | shares compounds with Cl transport mod | 3,700 tested, 15% active | AID 1713;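 active means thallium flux slope above the same plate's solvent-only control mean plus 3 SD; inconclusive means the two replicate wells disagree; inactive means no significant difference from solvent-only control wells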
KCC2 bumet counter: thallium flux persisting under bumetanide in KCC2 cells, counter-screen secondary assay. shares compounds with Cl transport mod. HEK293-KCC2 + bumetanide/ouabain, thallium flux FluoZin2; hits give high values. normalized thallium flux at 10 µM. 3,700 tested, 49% active. AID 1714;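 active means thallium entry rate above the same plate's blocked-transporter control wells by more than 3 SD; inconclusive means the two repeat wells disagree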;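 further: raw slope of fluorescence over initial fluorescence between 10 and 20 s after thallium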
KCC2 secondary2: KCC2 (human) modulation, second secondary assay. shares compounds with Cl transport mod. HEK293-KCC2, thallium flux FluoZin2 fluorescence; actives lie on both sides; F/F0 rise rate, 10–20 s post-thallium. normalized thallium flux at 10 µM. 3,700 tested, 23% active. AID 1715;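 active means thallium flux slope more than 3 SD above or below the plate's solvent-only control mean, mostly below; inconclusive means the two repeat wells disagreed; inactive means no significant shift from solvent-only controls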
HEK counter1: acts in parental HEK cells, KCC2 counter-screen. shares compounds with Cl transport mod. HEK293 parental cells, thallium flux FluoZin2, ouabain; baseline-ratio fluorescence slope, 10–20 s after thallium. thallium flux rate (normalised fluorescence) at 10 µM. 3,700 tested, 46% active. AID 1716;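 active means thallium flux rate significantly above the same plate's solvent-only control wells, beyond their mean plus 3 SD; inconclusive means the two replicate wells gave conflicting results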
KCC2 retest ouab: KCC2 (human) modulation, ouabain retest; shares compounds with Cl transport mod; 3,700 tested, 48% active; HEK293-KCC2, thallium flux FluoZin2 fluorescence; bidirectional: low = inhibitor, high = activator; raw Tl+ flux slope (below DMSO = inhibition, above = activation) at 10 µM; AID 1717;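 active means thallium flux slope beyond 3 SD from same-plate DMSO control mean in most replicates, usually higher, sometimes lower; inconclusive means repeat tests gave conflicting results; inactive means no significant difference from controls in most replicates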;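 further: slope of initial-normalized fluorescence between seconds 10 and 20 after thallium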
HEK counter2: parental HEK flux effect, counter-screen 2; shares compounds with Cl transport mod; HEK293 parental, thallium flux FluoZin-2 fluorescence slope; thallium flux slope at 10 µM; 3,700 tested, 33% active; AID 1718;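 active means thallium flux slope above the same plate's solvent-control mean plus 3 SD in both duplicate wells; inconclusive means duplicate wells that disagreed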;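 further: run without ouabain in cells lacking the KCC2 cotransporter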
Of the large screens only hits and unclear results are named; the others gave an inactive call (follow-up assays come after a bar, where shown). Rows were chosen to be rich in hits. Some 4% of all compounds tested hit in one or more screens of this group.

CCC1(c2ccccc2)NC(=S)N(c2ccc(C)c(C)c2)N1 (stereo unspecified)	Cl transport mod 42 (no result: Measles CPE) | KCC2 sec1 0.042 | KCC2 bumet counter 0.11 | KCC2 secondary2 inactive | HEK counter1 0.055 | KCC2 retest ouab 0.059 | HEK counter2 0.017
COc1cc2c(cc1OC)C(Nn1cnnc1)=NC1(CCCC1)C2	none (no result: Arbovirus inh, Measles CPE)
O=C(CCC(=O)N1CCN(S(=O)(=O)c2ccc(Cl)cc2)CC1)Nc1cccc(Br)c1	none
CC(=O)Nc1nc(=O)c2ccccc2s1	none
CC(C)(C)NC(=O)NCC1CCCC1NC(=O)NC(C)(C)C (stereo unspecified)	none (no result: ROMK mod, Arbovirus inh, Measles CPE)
CCC(C)(C)n1nnnc1C(c1ccc2ncccc2c1)N1CCN(c2nc3ccccc3s2)CC1 (stereo unspecified)	none (no result: ROMK mod, Cl transport mod) | KCC2 sec1 inactive | KCC2 bumet counter inactive | KCC2 secondary2 inactive | HEK counter1 inactive | KCC2 retest ouab 0.016 | HEK counter2 inactive
Cc1cc2cc3c(cc2nc1SCc1ccc(C(=O)O)cc1)OCCO3	Cl transport mod -4.2 (no result: ROMK mod) | KCC2 sec1 inactive | KCC2 bumet counter 0.098 | KCC2 secondary2 inconclusive | HEK counter1 0.036 | KCC2 retest ouab 0.035 | HEK counter2 0.014
O=C(C1CCOCC1)N1CCC(CO)(CCc2ccccc2)CC1	none (no result: ROMK mod, Measles CPE, Cl transport mod)
COc1ccc(N2C(=O)/C(=C/c3cccs3)NC2=S)cc1	Cl transport mod 8.7 (no result: ROMK mod) | KCC2 sec1 0.013 | KCC2 bumet counter 0.022 | KCC2 secondary2 inactive | HEK counter1 0.024 | KCC2 retest ouab 0.032 | HEK counter2 0.011
Cc1c(Cl)cccc1NC(=O)Cn1cc(C(F)(F)F)cc(Cl)c1=O	none (no result: Measles CPE)
c1ccc(CSC2=NNC(c3ccccn3)S2)cc1 (stereo unspecified)	Cl transport mod 28 (no result: Arbovirus inh, Measles CPE) | KCC2 sec1 inconclusive | KCC2 bumet counter 0.026 | KCC2 secondary2 inconclusive | HEK counter1 0.015 | KCC2 retest ouab 0.025 | HEK counter2 0.018
CCCCC(c1nnnn1CC1CCCO1)N1CCN(c2nc3ccccc3s2)CC1 (stereo unspecified)	Cl transport mod -4.1 (no result: ROMK mod) | KCC2 sec1 inactive | KCC2 bumet counter inactive | KCC2 secondary2 0.023 | HEK counter1 inconclusive | KCC2 retest ouab 0.012 | HEK counter2 inactive
CCNC(=O)C1CCCN(c2nc(C)cc(C)n2)C1 (stereo unspecified)	none (no result: Measles CPE)
CSc1ccccc1NC(=O)c1cnc2scc(C)n2c1=O	Cl transport mod -3.9 (no result: ROMK mod) | KCC2 sec1 inactive | KCC2 bumet counter inactive | KCC2 secondary2 0.027 | HEK counter1 0.0062 | KCC2 retest ouab inconclusive | HEK counter2 inactive
Clc1ccc(-c2csc(NNC3=NCCCCC3)n2)cc1	Cl transport mod -4.4 (no result: ROMK mod) | KCC2 sec1 inconclusive | KCC2 bumet counter inactive | KCC2 secondary2 inactive | HEK counter1 inactive | KCC2 retest ouab 0.019 | HEK counter2 inactive
Oc1ccc(C2C=C(c3ccc(F)cc3)Nc3ncnn32)cc1 (stereo unspecified)	none (no result: ROMK mod, Arbovirus inh, Measles CPE)
Cn1cccc1/C=N/NC(=O)c1ccccn1	none (no result: Arbovirus inh, Measles CPE)
O=C(NC(=S)Nc1ccccc1O)c1ccc(-c2ccc(Cl)cc2)o1	none (no result: ROMK mod, Cl transport mod)
O=C(c1c[nH]c(C(=O)N2CCN(c3ccccc3F)CC2)c1)c1cccc(Cl)c1Cl	none (no result: Measles CPE)
C[N+](C)(C)CCCCCCC(=O)/C=N/O	none (no result: ROMK mod)
Cc1cc(/C=C2\NC(=S)N(C)C2=O)ccc1N1CCCC1	Cl transport mod 6.4, HSV replic up inconclusive (no result: Measles CPE) | KCC2 sec1 inactive | KCC2 bumet counter 0.012 | KCC2 secondary2 inconclusive | HEK counter1 inconclusive | KCC2 retest ouab inactive | HEK counter2 inactive
CCOC(=O)N1CCN(C(=S)NC(=O)c2c(-c3c(Cl)cccc3Cl)noc2C)CC1	Cl transport mod 11 (no result: Measles CPE) | KCC2 sec1 inconclusive | KCC2 bumet counter 0.033 | KCC2 secondary2 inconclusive | HEK counter1 0.018 | KCC2 retest ouab 0.032 | HEK counter2 0.019
Cc1c([N+](=O)[O-])cc(C(=O)Oc2cccc(C(=S)N3CCOCC3)c2)cc1[N+](=O)[O-]	none (no result: Measles CPE)
O=C(CSc1nccc(=O)[nH]1)N1CCCc2ccccc21	none (no result: ROMK mod)
CC(=O)N1CCc2cc(S(=O)(=O)NCCCN3CCN(Cc4ccccc4)CC3)ccc21	none (no result: HSV replic up)
O=C(OC1CCc2ccccc2C1=O)c1ccccc1O (stereo unspecified)	Cl transport mod -3.8 (no result: ROMK mod) | KCC2 sec1 inactive | KCC2 bumet counter inconclusive | KCC2 secondary2 0.027 | HEK counter1 inactive | KCC2 retest ouab 0.013 | HEK counter2 inactive
Cc1ccc(-n2nnnc2SCC(=O)NC2CCCc3ccccc32)c(C)c1 (stereo unspecified)	none
CC(C)N1C(=O)S/C(=C/c2ccccc2OCc2ccc(C(=O)O)cc2)C1=O	Cl transport mod -4.7 (no result: Measles CPE) | KCC2 sec1 inactive | KCC2 bumet counter inactive | KCC2 secondary2 0.024 | HEK counter1 inactive | KCC2 retest ouab 0.014 | HEK counter2 inactive
COc1cccc(C(=O)Nc2cccc3c2ccc2cccn23)c1	none (no result: Measles CPE)
COc1ccc(NC(=O)C2=C(C)Nc3nc(CCCO)nn3C2c2ccc(OC)c(OC)c2)cc1 (stereo unspecified)	none (no result: Measles CPE)
O=C(NN=C1CCCCCCC1)c1ccc2ccccc2n1	Cl transport mod 23 (no result: Measles CPE) | KCC2 sec1 inactive | KCC2 bumet counter 0.038 | KCC2 secondary2 inconclusive | HEK counter1 0.026 | KCC2 retest ouab 0.035 | HEK counter2 0.021
COc1cccc(NC(=O)COC(=O)c2nc3nccc(C)n3n2)c1	Measles CPE 76, Cl transport mod -5.4 (no result: ROMK mod) | KCC2 sec1 inactive | KCC2 bumet counter inactive | KCC2 secondary2 inactive | HEK counter1 inconclusive | KCC2 retest ouab inactive | HEK counter2 inactive
CCc1nnc(NS(=O)(=O)c2ccc(Nc3ccc4nonc4c3[N+](=O)[O-])cc2)s1	none (no result: Measles CPE)
Cc1ccc(-c2cc(-c3n[nH]c(=S)o3)c3ccccc3n2)cc1	Cl transport mod 17
CN1CCN(c2nc(-c3cccnc3)nc3ccccc23)CC1	none
CC(C)[C@H]1C=C(C(=O)O)O[C@@H](OCCCCO)C1	none (no result: ROMK mod, Arbovirus inh, Measles CPE)
Cc1ccccc1Cn1nc(C)c(NC(=O)c2noc3c2CCc2ccccc2-3)c1C	Cl transport mod -3.84 (no result: ROMK mod) | KCC2 sec1 inactive | KCC2 bumet counter inactive | KCC2 secondary2 inactive | HEK counter1 inactive | KCC2 retest ouab inactive | HEK counter2 inactive
